Assay results published in PubChem BioAssay (EPA / NIEHS).
Several values for one entry are separate records, joined by “and”; a condition that tells them apart may be missing. Identical values can stand only once. Inconclusive results are not listed. Some compounds were tested as several samples or in several runs, with calls that do not always agree. Activity calls are given as the source filed them. Rule for the calls, unless noted: active = hit-call score of the fitted dose curve at least 0.9, where 1 is the maximum; inactive = score below 0.9.

Experiments:
[1] = CCTE_Shafer_MEA_acute_cross_correlation_HWHM: CCTE's Neural Acute Assay for Cross Correlation at Half Width at Half Maximum, Shafer Lab (AID 2284026);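 note: percent change per well from pre-dose baseline in spike cross-correlogram half width; hits are a decrease in cross-correlogram half width relative to DMSO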;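 for outcome: spontaneous network firing of rat primary cortical neurons on multiwell microelectrode arrays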
In short: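 Per-well percent change in cross-correlogram half width at half maximum, derived from 40-min recordings before and after compound (0.03-40 uM) at 37 C. Cultures were rat cortical neurons, DIV 13 or 15, with adaptive spike detection at 8x rms.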

[2] = target: Estrogen receptor (Homo sapiens) (UniProt P03372); assay: CCTE_Deisenroth_AIME_384WELL_LUC_Active: CCTE's 384-well Estrogen Receptor Transactivation Assay with AIME metabolic competence (ERTA luciferase; metabolism positive), Deisenroth Lab (AID 2284030; active = hit-call score of the fitted dose curve at least 0.9, where 1 is the maximum)
Sequence of Estrogen receptor (Homo sapiens) (P03372 whole entry, looked up): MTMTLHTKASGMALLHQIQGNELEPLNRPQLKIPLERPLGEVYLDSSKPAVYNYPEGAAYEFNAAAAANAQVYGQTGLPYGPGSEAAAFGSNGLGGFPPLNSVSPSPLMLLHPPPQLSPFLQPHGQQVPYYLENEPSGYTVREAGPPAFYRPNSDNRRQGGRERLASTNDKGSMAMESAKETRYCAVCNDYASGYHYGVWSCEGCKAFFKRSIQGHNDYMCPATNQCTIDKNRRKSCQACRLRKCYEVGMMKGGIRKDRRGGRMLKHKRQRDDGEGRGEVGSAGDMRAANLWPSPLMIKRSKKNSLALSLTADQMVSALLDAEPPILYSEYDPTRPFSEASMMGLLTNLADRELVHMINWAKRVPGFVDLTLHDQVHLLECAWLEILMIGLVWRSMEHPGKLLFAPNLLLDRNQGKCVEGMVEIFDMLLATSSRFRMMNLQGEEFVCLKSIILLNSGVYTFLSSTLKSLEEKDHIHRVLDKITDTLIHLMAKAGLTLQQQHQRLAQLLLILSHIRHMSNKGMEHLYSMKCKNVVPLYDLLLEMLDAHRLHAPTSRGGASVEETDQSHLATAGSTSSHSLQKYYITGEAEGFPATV
In short: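 VM7Luc4E2 breast cells were given, for 24 hours, medium pre-incubated for 2 hours with parent chemical (0.002-200 uM, 10 concentrations) and alginate-encapsulated phenobarbital/beta-naphthoflavone-induced rat hepatic S9. Luciferase gain of signal was fitted against 17beta-estradiol; n=4 or more.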

[3] = CCTE_Shafer_MEA_dev_firing_rate_mean: CCTE's Neural Network Formation Assay for Mean Firing Rate, Shafer Lab (AID 2284031);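 for AC50: curve fitted for loss of firing so AC50 reflects decreased mean firing rate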
In short: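 Extracellular spike frequency, AUC over DIV 5–12 recordings, in rat cortical neuron MEA cultures dosed from plating; loss direction vs DMSO.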

[4] = CCTE_Shafer_MEA_dev_per_burst_spike_percent: CCTE's Neural Network Formation Assay for Percent of Spikes in a Burst, Shafer Lab (AID 2284032);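 for AC50: fitted as a decrease in burst spike percentage below DMSO baseline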
In short: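 Value is trapezoidal AUC over recordings on days 5, 7, 9 and 12 of the well-mean fraction of spikes falling in single-electrode bursts; rat cortical cultures exposed continuously from plating, treatment renewed DIV 5 and 9, fitted downward against DMSO.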

[5] = target: Estrogen receptor (Homo sapiens) (UniProt P03372); assay: CCTE_Deisenroth_AIME_384WELL_LUC_Inactive: CCTE's 384-well Estrogen Receptor Transactivation Assay without AIME metabolic competence (ERTA luciferase; metabolism negative), Deisenroth Lab (AID 2284038; active = hit-call score of the fitted dose curve at least 0.9, where 1 is the maximum;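 note: hits raise estrogen receptor luciferase signal so potencies reflect agonists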)
In short: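 Metabolism-negative mode: AIME lids stamped in alginate-water, no hepatic S9. 2 h chemical incubation → medium onto VM7Luc4E2 ERTA, 24 h. Readout luciferase luminescence; gain-of-signal fit vs 17beta-estradiol. Conc. 0.002 - 200 uM.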

[6] = CCTE_Deisenroth_AIME_384WELL_CTox_Inactive: Cytotoxicity Assessment (CTOX) in CCTE's 384-well Estrogen Receptor Transactivation Assay without AIME metabolic competence (metabolism negative), Deisenroth Lab (AID 2284039; active = hit-call score of the fitted dose curve at least 0.9, where 1 is the maximum;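 note: cell viability via live-cell protease substrate cleaved to fluorescent probe; cells exposed 24 h to medium preincubated 2 h with alginate-water beads without S9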)
In short: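 VM7Luc4E2 human breast cells received conditioned medium from a 2 h incubation of chemical with alginate-water microspheres (no S9), then were exposed 24 h. Viability was read as protease-substrate cleavage to a fluorescent probe; loss of signal was fitted bidirectionally over 0.002–200 uM.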

[7] = CCTE_Shafer_MEA_dev_active_electrodes_number: CCTE's Neural Network Formation Assay for Number of Active Electrodes, Shafer Lab (AID 2284040; active = hit-call score of the fitted dose curve at least 0.9, where 1 is the maximum;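 for AC50: potency for loss of active electrodes versus DMSO so lower counts are hits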)
In short: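 Developing rat cortical networks on MEAs, exposed DIV 0–12. Value is the AUC of active-electrode counts (≥5 spikes/min) from days 5, 7, 9, 12, relative to DMSO.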

[8] = CCTE_Deisenroth_AIME_384WELL_CTox_Active: Cytotoxicity Assessment (CTOX) in CCTE's 384-well Estrogen Receptor Transactivation Assay with AIME metabolic competence (metabolism positive), Deisenroth Lab (AID 2284037; active = hit-call score of the fitted dose curve at least 0.9, where 1 is the maximum;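 note: chemicals first conditioned 2 h by alginate-bound induced rat liver S9 before cells; activity means signal loss indicating cell death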)
In short: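 VM7Luc4E2 breast cells received medium pre-incubated 2 h with chemical over alginate microspheres holding induced male Sprague Dawley rat liver S9; viability read 24 h later by protease-substrate fluorescence. Loss of signal, bidirectional fit, 0.002–200 uM.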

[9] = CCTE_Deisenroth_AIME_96WELL_CTox_Active: Cytotoxicity Assessment (CTOX) in CCTE's 96-well Estrogen Receptor Transactivation Assay with AIME metabolic competence (metabolism positive), Deisenroth Lab (AID 2284028; active = hit-call score of the fitted dose curve at least 0.9, where 1 is the maximum)
In short: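 Cytotoxicity in VM7Luc4E2 breast cells after 24 h exposure to medium from a 2 h metabolic pre-incubation with induced rat hepatic S9 in alginate microspheres; fluorescent live-cell protease readout, 10-point series 0.002–200 uM, n=4.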

[10] = CCTE_Deisenroth_AIME_96WELL_CTox_Inactive: Cytotoxicity Assessment (CTOX) in CCTE's 96-well Estrogen Receptor Transactivation Assay without AIME metabolic competence (metabolism negative), Deisenroth Lab (AID 2284029; active = hit-call score of the fitted dose curve at least 0.9, where 1 is the maximum)
In short: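 Cytotoxicity in VM7Luc4E2 breast cells was scored as loss of fluorescent signal from a live-cell protease substrate 24 h after exposure, using bidirectional curve fitting. Test media came from a 2 h metabolism-negative pre-incubation (alginate-water, no hepatic S9) of compounds at 0.002-200 uM, with at least four replicates.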

With `CC1COC(Cn2cncn2)(c2ccc(Oc3ccc(Cl)cc3)cc2Cl)O1` (stereo not drawn) the AC50 [1] was 4.15 µM (active).
With `Cc1c(F)c(F)c(COC(=O)C2C(/C=C(\Cl)C(F)(F)F)C2(C)C)c(F)c1F` (stereo not drawn) the AC50 [1] was 28.1 µM (active), the outcome [2] was “inactive” and the AC50 [3] was 598 nM (active). For the same compound, the AC50 [4] was 1.83 µM (active), the outcome [5] was “inactive” and the outcome [6] was “inactive”. The AC50 [7] was 10 µM (active).
For `N#CC(CCc1ccc(Cl)cc1)(Cn1cncn1)c1ccccc1` (stereo not drawn), the outcome [1] was “inactive”.
For `COP(N)(=O)SC` (stereo not drawn), the outcome [1] was “inactive”, the outcome [2] was “inactive” and the outcome [3] was “inactive”. The outcome [4] was “inactive”, the outcome [5] was “inactive” and the outcome [7] was “inactive”.
With `OC(c1ccc(Cl)cc1)(c1cncnc1)c1ccccc1Cl` (stereo not drawn) the AC50 [1] was 4.34 µM (active).
In the case of `CCNc1nc(Cl)nc(NC(C)C)n1`, the AC50 [1] is reported as 11.8 µM (active), the outcome [3] is reported as “inactive” and the outcome [4] is reported as “inactive”. The outcome [8] was “inactive”, the outcome [5] was “inactive” and the outcome [7] was “inactive”.
For `COC(=O)C(C)Oc1ccc(Oc2ccc(Cl)cc2Cl)cc1` (stereo not drawn), the AC50 [1] was 11.7 µM (active).
In the case of `CCCCNC(=O)OCC#CI`, the AC50 [1] is reported as 31.7 µM (active), the AC50 [3] is reported as 3.81 µM (active) and 2.25 µM (active) and the AC50 [4] is reported as 3.25 µM (active) and 1.37 µM (active). The AC50 [8] was 145 µM (active), the AC50 [6] was 124 µM (active) and the AC50 [7] was 3.93 µM (active) and 1.81 µM (active).
For `CCOP(=S)(OCC)SCn1c(=O)oc2cc(Cl)ccc21`, the outcome [1] was “inactive”.
For `COc1ccc(C(c2ccc(OC)cc2)C(Cl)(Cl)Cl)cc1`, the outcome [1] was “inactive”, the AC50 [9] was 102 µM (active) and the AC50 [10] was 72.4 µM (active). For the same compound, the outcome [3] was “inactive”, the AC50 [4] was 4.51 µM (active) and the AC50 [7] was 6.74 µM (active).
For `CC(Oc1ccc(Cl)cc1Cl)C(=O)O` (stereo not drawn), the outcome [1] was “inactive”, the outcome [2] was “inactive” and the outcome [5] was “inactive”.
With `C=CCC1=C(C)C(OC(=O)C2C(C=C(C)C)C2(C)C)CC1=O` (stereo not drawn) the AC50 [1] was 2.38 µM (active), the outcome [1] was “inactive” and the outcome [3] was “inactive”. The AC50 [4] was 14.8 µM (active), the outcome [4] was “inactive” and the outcome [5] was “inactive”. For the same compound, the AC50 [7] was 10 µM (active) and 14.8 µM (active).
For `CC(C)(C)c1ccc(CSc2cnn(C(C)(C)C)c(=O)c2Cl)cc1`, the AC50 [1] was 4.43 µM (active), the AC50 [3] was 4.92 nM (active) and the AC50 [4] was 0.00382 µM (active). For the same compound, the AC50 [8] was 19.8 µM (active), the outcome [6] was “inactive” and the AC50 [7] was 0.0031 µM (active).
With `COC(=O)N(OC)c1ccccc1COc1ccn(-c2ccc(Cl)cc2)n1` the AC50 [1] was 1.62 µM (active), the outcome [2] was “inactive” and the AC50 [3] was 79.6 nM (active). For the same compound, the outcome [3] was “inactive”, the AC50 [4] was 184 nM (active) and 27 nM (active) and the AC50 [8] was 2.68 µM (active). The outcome [5] was “inactive”, the AC50 [6] was 19.8 µM (active) and the AC50 [7] was 77 nM (active) and 13.7 nM (active).
With `CS/C(C)=N/OC(=O)N(C)SN(C)C(=O)O/N=C(\C)SC` the outcome [1] was “inactive”.
With `CCCC1COC(Cn2cncn2)(c2ccc(Cl)cc2Cl)O1` (stereo not drawn) the AC50 [1] was 25.8 µM (active).
With `CC(C)Oc1cc(-n2nc(C(C)(C)C)oc2=O)c(Cl)cc1Cl` the outcome [1] was “inactive”.
For `CON(C)C(=O)Nc1ccc(Cl)c(Cl)c1`, the AC50 [1] was 6.23 µM (active).
For `O=C(O)c1nc(Cl)ccc1Cl`, the outcome [1] was “inactive”, the outcome [2] was “inactive” and the outcome [5] was “inactive”.
In the case of `CCCN(CCC)c1c([N+](=O)[O-])cc(S(N)(=O)=O)cc1[N+](=O)[O-]`, the AC50 [1] is reported as 10.5 µM (active).
For `Fc1ccc(Oc2ccnc3cc(Cl)cc(Cl)c23)cc1`, the outcome [1] was “inactive”.
For `CC1=C(C(=O)Nc2ccccc2)SCCO1`, the outcome [2] was “inactive” and the outcome [5] was “inactive”.
With `C=CC1(C)OC(=O)N(c2cc(Cl)cc(Cl)c2)C1=O` (stereo not drawn) the outcome [2] was “inactive”, the outcome [3] was “inactive” and the outcome [4] was “inactive”. The AC50 [5] was 63.4 µM (active), the outcome [6] was “inactive” and the AC50 [7] was 50 µM (active).
For `O=C(O)COc1nc(Cl)c(Cl)cc1Cl`, the outcome [2] was “inactive” and the outcome [5] was “inactive”.
With `N#Cc1cc(Br)c(O)c(Br)c1` the outcome [8] was “inactive” and the outcome [6] was “inactive”.
For `Cc1ccc(-c2c(Cl)nc(C#N)n2S(=O)(=O)N(C)C)cc1`, the outcome [1] was “inactive”, the AC50 [3] was 18000 nM (active) and the AC50 [4] was 18.3 µM (active). For the same compound, the AC50 [7] was 39 µM (active).
With `CCCCNC(=O)n1c(NC(=O)OC)nc2ccccc21` the outcome [3] was “inactive”, the AC50 [4] was 15 µM (active) and the AC50 [7] was 15 µM (active).
With `CNC(=O)ON=CC(C)(C)SC` the outcome [1] was “inactive”, the outcome [3] was “inactive” and the outcome [4] was “inactive”. The outcome [7] was “inactive”.
In the case of `COc1cnc(OC)n2nc(NS(=O)(=O)c3c(OCC(F)F)cccc3C(F)(F)F)nc12`, the AC50 [2] is reported as 21.2 µM (active), the outcome [8] is reported as “inactive” and the AC50 [5] is reported as 13.7 µM (active). For the same compound, the outcome [6] was “inactive”.
For `CCON=C(CC)C1=C(O)CC(c2c(C)cc(C)cc2C)CC1=O` (stereo not drawn), the outcome [2] was “inactive” and the outcome [8] was “inactive”.
With `CCOc1cc(Oc2ccc(C(F)(F)F)cc2Cl)ccc1[N+](=O)[O-]` the AC50 [3] was 12800 nM (active), the AC50 [4] was 12.8 µM (active) and the outcome [8] was “inactive”. The outcome [6] was “inactive” and the AC50 [7] was 4.91 µM (active).
For `CO/C=C(/C(=O)OC)c1ccccc1Oc1cc(Oc2ccccc2C#N)ncn1`, the outcome [1] was “inactive”, the AC50 [3] was 925 nM (active) and 1.71 µM (active) and the AC50 [4] was 1.64 µM (active) and 1.26 µM (active). The AC50 [7] was 1.52 µM (active) and 1.07 µM (active).
